In PubChem BioAssay AID1159580 (chemical genetic matrix, 2015):
“And” between values parts separate entries of the source, which are not always exact repeats. Equal values may be shown once. Out of some 5,500 compounds screened, about 2,000 (36%) were called active. Roughly 18% stayed inconclusive and do not appear here. Rule as the data show it: active = normalized growth mostly below about 0.91 (no sharp cut-off); inconclusive = no clear call, values can overlap the other calls; inactive = mostly above about 0.92. The list shows a part of the results.

Test: chemical genetic growth profiling, strain panel (AID 1159580);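 also: tested at 20 µM; growth read once vehicle control cultures reached saturation at 30 °C; 1 = growth at the plate median or of vehicle wells; lower values mean less growth of the strain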
Conditions: S. cerevisiae deletion strains, growth OD

Measured: normalized growth

COc1c(O)cc2c(c1O)[C@H]1O[C@H](CO)[C@@H](O)[C@H](O)[C@@H]1OC2=O
inactive: locus YAL021C, strain ccr4, active compounds read low 1.03 | locus YAL026C, strain drs2, active compounds read low 1.02 | locus YAL030W, strain snc1, active compounds read low 1.02 | locus YBL061C, strain skt5, active compounds read low 1.03 | locus YBR009C, strain hhf1, active compounds read low 1.02 | locus YBR021W, strain FUR4, active compounds read low 0.961 | locus YBR023C, strain chs3, active compounds read low 1.03 | locus YBR171W, strain sec66, active compounds read low 1.02 | locus YBR229C, strain ROT2, active compounds read low 0.993 | locus YBR231C, strain swc5, active compounds read low 1.02 | locus YBR279W, strain paf1, active compounds read low 1.02 | locus YCL011C, strain gbp2, active compounds read low 1.02 | locus YCL016C, strain dcc1, active compounds read low 1.04 | locus YCL029C, strain bik1, active compounds read low 0.998 | locus YCL061C, strain MRC1, active compounds read low 1.02 | locus YCL069W, strain vba3, active compounds read low 1.02 | locus YCR088W, strain abp1, active compounds read low 1.02 | locus YDL005C, strain med2, active compounds read low 1.03 | locus YDL035C, strain GPR1, active compounds read low 1.02 | locus YDL040C, strain nat1, active compounds read low 1.02 | locus YDL074C, strain BRE1, active compounds read low 0.992 | locus YDL101C, strain DUN1, active compounds read low 0.985 | locus YDL185W, strain tfp1, active compounds read low 1.02 | locus YDL192W, strain arf1, active compounds read low 0.983 | locus YDR001C, strain nth1, active compounds read low 1.02 | locus YDR069C, strain doa4, active compounds read low 1.03 | locus YDR101C, strain arx1, active compounds read low 1.01 | locus YDR137W, strain rgp1, active compounds read low 1.05 | locus YDR150W, strain NUM1, active compounds read low 0.98 | locus YDR159W, strain sac3, active compounds read low 1 | locus YDR162C, strain NBP2, active compounds read low 0.988 | locus YDR195W, strain ref2 1 | locus YDR297W, strain sur2, active compounds read low 1.02 | locus YDR318W, strain mcm21, active compounds read low 1.01 | locus YDR334W, strain swr1, active compounds read low 1.02 | locus YDR335W, strain msn5, active compounds read low 1.02 | locus YDR388W, active compounds read low 0.996 | locus YDR392W, strain spt3, active compounds read low 0.966 | locus YDR502C, strain sam2, active compounds read low 1 | locus YEL003W, strain gim4, active compounds read low 1.02 | locus YEL037C, strain rad23, active compounds read low 1.02 | locus YEL061C, strain CIN8 (second series), active compounds read low 1.02 | locus YEL061C, strain CIN8, active compounds read low 0.962 | locus YER015W, strain faa2, active compounds read low 1.01 | locus YER016W, strain bim1, active compounds read low 1.02 | locus YER110C, active compounds read low 1.01 | locus YER111C, strain swi4, active compounds read low 1.01 | locus YER155C, strain BEM2 (second series), active compounds read low 1 | locus YER155C, strain BEM2, active compounds read low 0.996 | locus YER167W, strain BCK2, active compounds read low 0.973 | locus YFR010W, strain ubp6, active compounds read low 1.02 | locus YGL078C, strain dbp3, active compounds read low 1.03 | locus YGL086W, strain mad1, active compounds read low 0.991 | locus YGL167C, strain pmr1, active compounds read low 1.02 | locus YGL173C, strain kem1, active compounds read low 1.01 | locus YGL227W, strain vid30, active compounds read low 1.02 | locus YGL240W, strain doc1, active compounds read low 1.01 | locus YGL248W, strain PDE1, active compounds read low 1 | locus YGL253W, strain hxk2, active compounds read low 1.02 | locus YGR135W, strain pre9, active compounds read low 0.995 | locus YGR252W, strain gcn5, active compounds read low 0.991 | locus YHR013C, strain ard1, active compounds read low 1.02 | locus YHR027C, strain rpn1, active compounds read low 1.01 | locus YHR030C, strain SLT2, active compounds read low 1.01 and 0.959 | locus YHR079C, strain IRE1 (second series), active compounds read low 1.01 | locus YHR079C, strain IRE1, active compounds read low 0.987 | locus YHR094C, strain hxt1, active compounds read low 0.996 | locus YHR129C, strain ARP1, active compounds read low 0.988 | locus YHR142W, strain chs7, active compounds read low 1.05 | locus YHR200W, strain rpn10, active compounds read low 1 | locus YIL066C, strain RNR3, active compounds read low 0.986 | locus YIL073C, strain SPO22, active compounds read low 1.05 | locus YIL125W, strain kgd1, active compounds read low 1.01 | locus YIR030C, strain dcg1, active compounds read low 1 | locus YJL092W, strain hpr5, active compounds read low 1.02 | locus YJL095W, strain BCK1 (second series), active compounds read low 1.03 | locus YJL095W, strain BCK1, active compounds read low 0.811 and 0.98 | locus YJL115W, strain asf1, active compounds read low 1.01 | locus YJL129C, strain trk1, active compounds read low 1.04 | locus YJL134W, strain LCB3, active compounds read low 0.998 | locus YJL154C, strain vps35, active compounds read low 1.01 | locus YJL164C, strain tpk1, active compounds read low 1.02 | locus YJL166W, strain qcr8, active compounds read low 1.03 | locus YJL168C, strain set2, active compounds read low 1 | locus YJL187C, strain SWE1 (second series), active compounds read low 0.969 | locus YJL187C, strain SWE1, active compounds read low 1.03 | locus YJR043C, strain POL32, active compounds read low 0.997 | locus YJR066W, strain TOR1, active compounds read low 0.934 | locus YJR075W, strain HOC1, active compounds read low 1
